From paper PMC7862700, “An all-to-all approach to the identification of sequence-specific readers for epigenetic DNA modifications on cytosine”

Key:
Assay in all cases: DAPPL (digital affinity profiling via proximity ligation, sequencing); 10 mM Tris-HCl pH 7.5, 50 mM NaCl, 1 mM DTT, 4% glycerol, room temperature, 30 min; GST-TFs on glutathione beads, 16-mer random dsDNA library, 0.1% formaldehyde crosslink after washing; high values mean tight binding
[1] = target: T1, FLI1 (Homo sapiens, UniProt Q01543 1-452); conditions: protein: recombinant; tags: N-terminal GST; dsDNA, one strand shown
T1 sequence: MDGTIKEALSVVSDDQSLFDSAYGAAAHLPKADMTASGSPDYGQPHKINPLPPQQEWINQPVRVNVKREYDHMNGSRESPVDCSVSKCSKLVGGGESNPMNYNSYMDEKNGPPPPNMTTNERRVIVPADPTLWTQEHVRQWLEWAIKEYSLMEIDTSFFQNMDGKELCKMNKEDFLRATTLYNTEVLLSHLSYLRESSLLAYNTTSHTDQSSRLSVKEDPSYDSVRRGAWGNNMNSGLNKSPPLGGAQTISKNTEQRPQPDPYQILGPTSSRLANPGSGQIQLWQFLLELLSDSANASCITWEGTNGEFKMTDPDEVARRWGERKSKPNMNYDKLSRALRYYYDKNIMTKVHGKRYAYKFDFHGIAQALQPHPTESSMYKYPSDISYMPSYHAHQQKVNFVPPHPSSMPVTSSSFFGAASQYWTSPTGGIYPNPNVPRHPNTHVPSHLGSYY
How it was run: (§1)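 Human transcription factors carrying a GST fusion were produced in yeast, bound to glutathione beads, tagged with DNA barcodes and pooled together with a tag-only sample. Each pool was held with 200 nmole of a random double-stranded 16-mer DNA library in Tris/NaCl/DTT/glycerol buffer for 30 min at room temperature, then washed, crosslinked in 0.1% formaldehyde, proximity-ligated with BsaI/T4 ligase (1 h, 37 °C), PCR-amplified and sequenced on an Illumina NextSeq500. Binding signal is the read frequency of each hexamer for a given factor divided by its frequency in the tag-only sample.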

[2] = target: T2, ELK1 (Homo sapiens, UniProt P19419 1-428); conditions: protein: recombinant; tags: N-terminal GST; dsDNA, one strand shown
T2 sequence: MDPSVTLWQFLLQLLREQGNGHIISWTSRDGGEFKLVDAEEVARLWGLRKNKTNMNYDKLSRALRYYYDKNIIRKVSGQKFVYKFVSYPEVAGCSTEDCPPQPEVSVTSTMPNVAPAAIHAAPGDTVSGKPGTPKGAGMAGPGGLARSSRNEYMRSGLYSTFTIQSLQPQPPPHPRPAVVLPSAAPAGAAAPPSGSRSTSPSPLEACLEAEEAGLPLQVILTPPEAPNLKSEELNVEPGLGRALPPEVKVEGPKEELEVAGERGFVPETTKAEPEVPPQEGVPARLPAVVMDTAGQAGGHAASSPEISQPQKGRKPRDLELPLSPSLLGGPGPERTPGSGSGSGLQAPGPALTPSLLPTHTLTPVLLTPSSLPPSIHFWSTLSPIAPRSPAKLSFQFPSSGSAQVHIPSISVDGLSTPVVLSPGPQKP
How it was run: as §1

[3] = target: T3, GABPA (Homo sapiens, UniProt Q06546 1-454); conditions: protein: recombinant; tags: N-terminal GST; dsDNA, one strand shown
T3 sequence: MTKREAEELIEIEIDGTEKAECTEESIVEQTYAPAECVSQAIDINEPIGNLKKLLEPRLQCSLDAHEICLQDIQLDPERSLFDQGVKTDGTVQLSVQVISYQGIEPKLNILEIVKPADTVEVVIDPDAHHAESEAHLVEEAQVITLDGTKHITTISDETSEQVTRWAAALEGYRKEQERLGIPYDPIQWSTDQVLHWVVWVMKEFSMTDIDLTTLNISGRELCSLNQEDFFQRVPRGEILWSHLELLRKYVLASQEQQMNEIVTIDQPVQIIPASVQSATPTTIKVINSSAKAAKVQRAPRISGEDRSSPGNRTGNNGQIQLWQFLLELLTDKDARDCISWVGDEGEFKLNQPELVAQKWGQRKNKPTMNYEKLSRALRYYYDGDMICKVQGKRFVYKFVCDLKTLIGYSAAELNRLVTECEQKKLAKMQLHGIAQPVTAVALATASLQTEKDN
How it was run: as §1

[4] = target: T4, ERG (Homo sapiens, UniProt P11308 1-479); conditions: protein: recombinant; tags: N-terminal GST; dsDNA, one strand shown
T4 sequence: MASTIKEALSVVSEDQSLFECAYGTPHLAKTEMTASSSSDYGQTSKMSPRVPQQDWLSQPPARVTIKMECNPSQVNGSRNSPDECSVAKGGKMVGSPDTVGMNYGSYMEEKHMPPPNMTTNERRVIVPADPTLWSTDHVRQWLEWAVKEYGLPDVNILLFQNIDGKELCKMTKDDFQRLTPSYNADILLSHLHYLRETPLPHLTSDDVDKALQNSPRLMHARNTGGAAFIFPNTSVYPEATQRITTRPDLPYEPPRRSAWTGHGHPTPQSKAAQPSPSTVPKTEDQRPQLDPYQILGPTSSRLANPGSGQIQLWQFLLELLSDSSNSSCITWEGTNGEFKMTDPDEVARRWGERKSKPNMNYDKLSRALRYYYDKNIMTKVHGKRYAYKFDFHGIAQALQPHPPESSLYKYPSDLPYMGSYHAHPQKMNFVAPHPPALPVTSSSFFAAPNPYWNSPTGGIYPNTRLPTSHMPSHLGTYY
How it was run: as §1

[5] = target: ELF1 (Homo sapiens, UniProt P32519 1-619); conditions: protein: recombinant; tags: N-terminal GST; dsDNA, one strand shown
Chain of ELF1 (P32519 whole entry): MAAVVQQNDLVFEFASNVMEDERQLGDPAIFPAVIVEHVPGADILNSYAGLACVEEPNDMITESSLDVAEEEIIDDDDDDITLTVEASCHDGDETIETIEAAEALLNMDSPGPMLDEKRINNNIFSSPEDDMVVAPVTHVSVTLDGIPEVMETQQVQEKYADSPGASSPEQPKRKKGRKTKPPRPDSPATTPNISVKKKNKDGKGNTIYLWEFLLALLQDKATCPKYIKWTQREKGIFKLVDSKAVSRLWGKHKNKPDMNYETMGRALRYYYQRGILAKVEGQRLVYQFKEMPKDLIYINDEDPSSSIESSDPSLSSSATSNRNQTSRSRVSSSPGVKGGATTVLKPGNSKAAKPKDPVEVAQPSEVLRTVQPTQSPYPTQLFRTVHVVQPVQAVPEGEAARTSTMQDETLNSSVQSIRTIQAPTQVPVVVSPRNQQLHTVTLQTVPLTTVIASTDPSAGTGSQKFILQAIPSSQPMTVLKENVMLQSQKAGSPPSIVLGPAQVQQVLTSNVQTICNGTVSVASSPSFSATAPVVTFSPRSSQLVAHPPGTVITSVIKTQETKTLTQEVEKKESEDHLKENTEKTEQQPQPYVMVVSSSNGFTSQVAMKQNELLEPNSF
How it was run: as §1

[6] = target: T5, EHF (Homo sapiens, UniProt Q9NZC4 1-300); conditions: protein: recombinant; tags: N-terminal GST; dsDNA, one strand shown
T5 sequence: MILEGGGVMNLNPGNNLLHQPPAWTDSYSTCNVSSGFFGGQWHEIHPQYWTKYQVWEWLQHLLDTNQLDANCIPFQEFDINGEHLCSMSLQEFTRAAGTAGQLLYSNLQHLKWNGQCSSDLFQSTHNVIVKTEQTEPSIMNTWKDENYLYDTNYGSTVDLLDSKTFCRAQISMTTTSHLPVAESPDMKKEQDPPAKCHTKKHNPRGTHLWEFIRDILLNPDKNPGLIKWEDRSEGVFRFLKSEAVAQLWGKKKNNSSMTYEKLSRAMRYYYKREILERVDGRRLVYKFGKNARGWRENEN
How it was run: as §1

[7] = target: SPI1 (Homo sapiens, UniProt P17947 1-270); conditions: protein: recombinant; tags: N-terminal GST; dsDNA, one strand shown
How it was run: as §1

[8] = target: SPIB (Homo sapiens, UniProt Q01892 1-262); conditions: protein: recombinant; tags: N-terminal GST; dsDNA, one strand shown
Chain of SPIB (Q01892 whole entry): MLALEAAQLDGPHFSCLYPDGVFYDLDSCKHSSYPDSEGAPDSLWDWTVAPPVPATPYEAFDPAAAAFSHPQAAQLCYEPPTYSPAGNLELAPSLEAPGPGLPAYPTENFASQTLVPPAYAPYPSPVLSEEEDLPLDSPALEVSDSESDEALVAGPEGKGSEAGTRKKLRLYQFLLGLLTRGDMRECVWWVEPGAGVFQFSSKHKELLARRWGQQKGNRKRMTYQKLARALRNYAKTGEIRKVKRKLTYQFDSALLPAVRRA
How it was run: as §1

[9] = target: T6, ELK3 (Homo sapiens, UniProt P41970 1-407); conditions: protein: recombinant; tags: N-terminal GST; dsDNA, one strand shown
T6 sequence: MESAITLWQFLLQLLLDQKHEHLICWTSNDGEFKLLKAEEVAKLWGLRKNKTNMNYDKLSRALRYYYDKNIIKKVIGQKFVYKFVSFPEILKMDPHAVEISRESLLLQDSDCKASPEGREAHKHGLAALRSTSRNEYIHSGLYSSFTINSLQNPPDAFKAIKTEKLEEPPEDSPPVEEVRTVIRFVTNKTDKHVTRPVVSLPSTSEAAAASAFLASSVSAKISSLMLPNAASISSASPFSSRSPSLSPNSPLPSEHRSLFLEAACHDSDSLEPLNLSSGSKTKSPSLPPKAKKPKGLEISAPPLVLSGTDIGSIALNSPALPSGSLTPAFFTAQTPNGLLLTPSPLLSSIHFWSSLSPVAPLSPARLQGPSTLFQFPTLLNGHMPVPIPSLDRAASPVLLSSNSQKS
How it was run: as §1

[10] = target: T7, FEV (Homo sapiens, UniProt Q99581 1-238); conditions: protein: recombinant; tags: N-terminal GST; dsDNA, one strand shown
T7 sequence: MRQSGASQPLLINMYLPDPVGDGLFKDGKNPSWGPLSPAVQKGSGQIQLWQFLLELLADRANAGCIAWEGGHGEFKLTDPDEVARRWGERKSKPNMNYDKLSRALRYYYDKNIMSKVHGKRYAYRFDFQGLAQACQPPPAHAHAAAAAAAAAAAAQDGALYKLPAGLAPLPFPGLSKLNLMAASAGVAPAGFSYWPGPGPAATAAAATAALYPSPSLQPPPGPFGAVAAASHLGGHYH
How it was run: as §1

[11] = target: ETV5 (Homo sapiens, UniProt P41161 1-510); conditions: protein: recombinant; tags: N-terminal GST; dsDNA, one strand shown
Chain of ETV5 (P41161 whole entry): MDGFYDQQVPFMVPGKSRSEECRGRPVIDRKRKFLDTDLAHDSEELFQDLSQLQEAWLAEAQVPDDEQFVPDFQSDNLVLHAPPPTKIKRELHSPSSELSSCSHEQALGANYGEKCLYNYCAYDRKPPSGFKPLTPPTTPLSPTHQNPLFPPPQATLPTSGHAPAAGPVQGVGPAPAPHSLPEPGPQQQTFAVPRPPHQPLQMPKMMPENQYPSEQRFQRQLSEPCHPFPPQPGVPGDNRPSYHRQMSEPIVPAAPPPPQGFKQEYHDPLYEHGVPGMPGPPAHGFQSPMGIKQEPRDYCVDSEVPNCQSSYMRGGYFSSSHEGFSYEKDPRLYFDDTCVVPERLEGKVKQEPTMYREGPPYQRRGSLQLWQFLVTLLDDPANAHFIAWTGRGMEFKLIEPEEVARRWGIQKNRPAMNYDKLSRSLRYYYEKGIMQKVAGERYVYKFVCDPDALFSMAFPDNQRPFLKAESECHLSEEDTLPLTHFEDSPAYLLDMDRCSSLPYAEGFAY
How it was run: as §1

[12] = target: HSF1 (Homo sapiens, UniProt Q00613 1-529); conditions: protein: recombinant; tags: N-terminal GST; chain copies: 3; dsDNA, one strand shown
Chain of HSF1 (Q00613 whole entry): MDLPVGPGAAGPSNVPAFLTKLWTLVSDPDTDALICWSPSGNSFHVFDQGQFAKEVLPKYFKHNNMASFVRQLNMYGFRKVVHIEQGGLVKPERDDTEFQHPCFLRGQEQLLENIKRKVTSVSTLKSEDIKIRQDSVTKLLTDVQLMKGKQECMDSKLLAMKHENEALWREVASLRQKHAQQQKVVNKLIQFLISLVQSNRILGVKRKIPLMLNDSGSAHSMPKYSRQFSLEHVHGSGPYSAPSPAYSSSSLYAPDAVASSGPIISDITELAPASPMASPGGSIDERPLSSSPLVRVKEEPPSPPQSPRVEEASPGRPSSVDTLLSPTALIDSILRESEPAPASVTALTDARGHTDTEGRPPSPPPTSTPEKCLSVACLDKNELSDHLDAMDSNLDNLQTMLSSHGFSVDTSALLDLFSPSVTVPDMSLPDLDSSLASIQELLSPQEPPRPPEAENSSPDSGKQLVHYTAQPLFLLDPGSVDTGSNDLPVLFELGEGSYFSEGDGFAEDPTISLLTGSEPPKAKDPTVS
How it was run: as §1

[13] = target: T8, SPIC (Homo sapiens, UniProt Q8N5J4 1-248); conditions: protein: recombinant; tags: N-terminal GST; dsDNA, one strand shown
T8 sequence: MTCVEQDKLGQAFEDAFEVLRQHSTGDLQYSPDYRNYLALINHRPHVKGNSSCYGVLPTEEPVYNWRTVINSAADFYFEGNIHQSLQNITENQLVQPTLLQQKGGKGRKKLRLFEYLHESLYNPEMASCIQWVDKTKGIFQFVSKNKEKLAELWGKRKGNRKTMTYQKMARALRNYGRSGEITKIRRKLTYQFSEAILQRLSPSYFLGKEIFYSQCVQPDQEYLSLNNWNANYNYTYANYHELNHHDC
How it was run: as §1

[14] = target: ELF4 (Homo sapiens, UniProt Q99607 1-663); conditions: protein: recombinant; tags: N-terminal GST; dsDNA, one strand shown
Chain of ELF4 (Q99607 whole entry): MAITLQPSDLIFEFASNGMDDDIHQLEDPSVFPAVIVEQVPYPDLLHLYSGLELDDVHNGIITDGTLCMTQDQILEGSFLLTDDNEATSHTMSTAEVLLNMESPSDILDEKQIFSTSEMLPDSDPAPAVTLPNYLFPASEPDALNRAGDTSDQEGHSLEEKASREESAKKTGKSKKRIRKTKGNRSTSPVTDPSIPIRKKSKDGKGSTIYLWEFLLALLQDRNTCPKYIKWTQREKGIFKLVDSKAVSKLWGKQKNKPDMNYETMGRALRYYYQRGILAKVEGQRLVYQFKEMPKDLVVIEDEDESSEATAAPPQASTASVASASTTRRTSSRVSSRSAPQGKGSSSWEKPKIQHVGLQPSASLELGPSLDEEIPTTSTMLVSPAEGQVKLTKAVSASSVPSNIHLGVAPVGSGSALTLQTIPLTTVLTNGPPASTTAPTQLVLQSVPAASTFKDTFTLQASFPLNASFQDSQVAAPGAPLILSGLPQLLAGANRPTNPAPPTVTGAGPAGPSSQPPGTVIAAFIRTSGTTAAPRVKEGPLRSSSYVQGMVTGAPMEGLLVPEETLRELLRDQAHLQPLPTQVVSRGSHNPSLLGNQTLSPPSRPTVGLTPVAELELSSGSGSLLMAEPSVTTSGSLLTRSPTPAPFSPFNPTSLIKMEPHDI
How it was run: as §1

[15] = target: T9, ELK4 (Homo sapiens, UniProt P28324-2 1-405); conditions: protein: recombinant; tags: N-terminal GST; dsDNA, one strand shown
T9 sequence: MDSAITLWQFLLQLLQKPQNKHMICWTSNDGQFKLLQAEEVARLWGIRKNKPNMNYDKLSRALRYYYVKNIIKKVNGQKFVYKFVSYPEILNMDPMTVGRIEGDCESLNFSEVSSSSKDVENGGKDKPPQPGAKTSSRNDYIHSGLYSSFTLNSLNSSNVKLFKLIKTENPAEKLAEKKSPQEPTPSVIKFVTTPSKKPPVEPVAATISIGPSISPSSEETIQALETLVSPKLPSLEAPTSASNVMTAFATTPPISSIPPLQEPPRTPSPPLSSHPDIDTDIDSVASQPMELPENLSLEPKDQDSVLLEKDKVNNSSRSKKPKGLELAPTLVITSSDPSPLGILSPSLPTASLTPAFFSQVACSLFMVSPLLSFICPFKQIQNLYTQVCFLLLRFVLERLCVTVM
How it was run: as §1

[16] = target: T10, ETV2 (Homo sapiens, UniProt O00321 1-342); conditions: protein: recombinant; tags: N-terminal GST; dsDNA, one strand shown
T10 sequence: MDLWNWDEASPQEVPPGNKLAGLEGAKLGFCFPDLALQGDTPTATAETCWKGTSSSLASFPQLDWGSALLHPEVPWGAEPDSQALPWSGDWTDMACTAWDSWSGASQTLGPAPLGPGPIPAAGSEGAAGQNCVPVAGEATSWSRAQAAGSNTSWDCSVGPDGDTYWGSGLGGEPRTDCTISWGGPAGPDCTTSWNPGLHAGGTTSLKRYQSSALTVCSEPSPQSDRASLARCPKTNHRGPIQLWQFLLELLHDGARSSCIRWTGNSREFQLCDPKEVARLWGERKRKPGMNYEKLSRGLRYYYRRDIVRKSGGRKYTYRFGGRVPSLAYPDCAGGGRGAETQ
How it was run: as §1

[17] = target: T11, ELF3 (Homo sapiens, UniProt P78545 1-371); conditions: protein: recombinant; tags: N-terminal GST; dsDNA, one strand shown
T11 sequence: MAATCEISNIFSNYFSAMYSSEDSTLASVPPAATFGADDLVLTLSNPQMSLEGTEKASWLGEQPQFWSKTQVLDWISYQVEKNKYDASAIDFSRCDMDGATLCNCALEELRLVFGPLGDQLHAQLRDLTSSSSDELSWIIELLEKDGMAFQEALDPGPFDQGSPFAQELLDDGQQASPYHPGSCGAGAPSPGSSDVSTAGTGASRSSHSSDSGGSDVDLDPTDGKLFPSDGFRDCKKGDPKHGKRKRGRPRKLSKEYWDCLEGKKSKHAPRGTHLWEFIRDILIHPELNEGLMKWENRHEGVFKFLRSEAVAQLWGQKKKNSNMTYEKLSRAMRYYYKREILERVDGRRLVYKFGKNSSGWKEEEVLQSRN
How it was run: as §1

[18] = target: CRX (Homo sapiens, UniProt O43186 1-299); conditions: protein: recombinant; tags: N-terminal GST; dsDNA, one strand shown
Chain of CRX (O43186 whole entry): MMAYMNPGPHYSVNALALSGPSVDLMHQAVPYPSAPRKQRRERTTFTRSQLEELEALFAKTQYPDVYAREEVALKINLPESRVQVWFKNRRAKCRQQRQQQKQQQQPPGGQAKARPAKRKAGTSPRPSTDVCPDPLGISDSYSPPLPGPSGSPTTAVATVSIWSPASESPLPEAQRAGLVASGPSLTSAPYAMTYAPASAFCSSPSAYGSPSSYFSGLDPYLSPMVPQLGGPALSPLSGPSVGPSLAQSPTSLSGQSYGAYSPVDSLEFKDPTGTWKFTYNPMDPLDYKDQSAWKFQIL
How it was run: as §1

[19] = target: ETV1 (Homo sapiens, UniProt P50549 1-477); conditions: protein: recombinant; tags: N-terminal GST; dsDNA, one strand shown
Chain of ETV1 (P50549 whole entry): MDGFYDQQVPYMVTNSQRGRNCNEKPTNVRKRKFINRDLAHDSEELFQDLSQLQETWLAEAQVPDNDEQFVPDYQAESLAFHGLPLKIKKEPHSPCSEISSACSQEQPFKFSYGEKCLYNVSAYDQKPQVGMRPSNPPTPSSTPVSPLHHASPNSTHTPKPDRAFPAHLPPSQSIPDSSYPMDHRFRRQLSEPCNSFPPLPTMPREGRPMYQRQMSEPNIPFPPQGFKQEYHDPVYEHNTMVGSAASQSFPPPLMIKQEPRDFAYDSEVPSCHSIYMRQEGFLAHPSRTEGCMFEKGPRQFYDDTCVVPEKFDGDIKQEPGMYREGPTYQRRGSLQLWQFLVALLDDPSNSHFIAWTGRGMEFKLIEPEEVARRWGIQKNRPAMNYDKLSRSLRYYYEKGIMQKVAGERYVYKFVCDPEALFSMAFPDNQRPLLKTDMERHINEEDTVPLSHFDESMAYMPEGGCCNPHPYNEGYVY
How it was run: as §1

TTTATC
binding signal [1]: 1.25 fold enrichment (6-mer frequency, TF over GST control) | binding signal [2]: 1.27 fold enrichment (6-mer frequency, TF over GST control) | binding signal [3]: 1.25 fold enrichment (6-mer frequency, TF over GST control) | binding signal [4]: 1.22 fold enrichment (6-mer frequency, TF over GST control) | binding signal [5]: 1.21 fold enrichment (6-mer frequency, TF over GST control) | binding signal [6]: 1.36 fold enrichment (6-mer frequency, TF over GST control) | binding signal [7]: 1.26 fold enrichment (6-mer frequency, TF over GST control) | binding signal [8]: 1.28 fold enrichment (6-mer frequency, TF over GST control) | binding signal [9]: 1.37 fold enrichment (6-mer frequency, TF over GST control) | binding signal [10]: 1.14 fold enrichment (6-mer frequency, TF over GST control) | binding signal [11]: 1.2 fold enrichment (6-mer frequency, TF over GST control) | binding signal [12]: 1.65 fold enrichment (6-mer frequency, TF over GST control) | binding signal [13]: 1.26 fold enrichment (6-mer frequency, TF over GST control) | binding signal [14]: 1.2 fold enrichment (6-mer frequency, TF over GST control) | binding signal [15]: 1.4 fold enrichment (6-mer frequency, TF over GST control) | binding signal [16]: 1.24 fold enrichment (6-mer frequency, TF over GST control) | binding signal [17]: 1.18 fold enrichment (6-mer frequency, TF over GST control) | binding signal [18]: 2.15 fold enrichment (6-mer frequency, TF over GST control) | binding signal [19]: 1.18 fold enrichment (6-mer frequency, TF over GST control)
